Reference: PubChem BioAssay (NCATS)
Values joined by “and” are separate entries in the source; they are usually repeats but may differ in a detail not shown here. Equal entries are not always repeated. Inconclusive results are not listed. The source holds several records for some structures; these can differ, active in one and inactive in another. Active and inactive are the calls of the source. The call rests on the fitted dose curve; in most records, active means well fitted curve in the direction sought with a large enough effect; inconclusive means small, poorly fitted or top-dose-only effect, or another doubt; inactive means no such curve, though single readings can be large; an effect the other way counts as inactive or inconclusive.

Test: Primary qHTS for inhibitors of nuclear receptor binding SET domain protein 2 (NSD2) in an isogenic RCH-ACV NSD2 p.E1099K mutant (9B) (AID 1645876)
Conditions: RCH-ACV NSD2 E1099K (9B) viability, CellTiter-Glo, 72 h; series mostly up to 44.9 µM; activity change, negative = viability loss: at the top concentration
Further: nearly all actives have a fitted effect of over 70% in size.
On the % scale 0 is the no-effect control and ±100 the full control effect; potency means the concentration at half of the fitted maximal effect.

| SMILES | Potency | activity change, negative = viability loss |
| --- | --- | --- |
| CO[C@H]1C(=O)[C@]2(C)[C@@H](OC)C[C@H]3OC[C@@]3(OC(C)=O)[C@H]2[C@H](OC(=O)c2ccccc2)[C@]2(O)C[C@H](OC(=O)[C@H](O)[C@@H](NC(=O)OC(C)(C)C)c3ccccc3)C(C)=C1C2(C)C | 0.003 µM (active) |  |
| O=c1cc(N2CCOCC2)oc2c(-c3cccc4c3sc3ccccc34)cccc12 | 3.32 µM (active) |  |
| COc1cccc2c1CCCC2CCCN1CCN(C2CCCCC2)CC1 (stereo not given) | 20.9 µM (active) |  |
| NC(=O)c1cnc(-c2ccc(C3(N)CCC3)cc2)c(-c2ccccc2)c1 | 2.95 µM (active) and 459 nM (active) |  |
| COc1cc2nc(-c3ccc(N4CCN(C)CC4)cc3)nc(NCCN3CCOCC3)c2cc1OC | 1.86 µM (active) |  |
| C[C@@H](O)[C@H]1C(=O)N2C(C(=O)O)=C(S[C@@H]3CN[C@H](C(=O)N(C)C)C3)[C@H](C)[C@H]12 | inactive |  |
| CC1(C)Cc2c(sc(NC(=S)NC(=O)c3ccccc3)c2C(=O)O)CO1 |  | -0.999% (inactive) |
| O=C(NCc1ccccc1)c1csc(Nc2ccncn2)n1 | 11.8 µM (active) |  |
| COc1ccc2c(Oc3ccc(NC(=O)c4c(C)n(CC(C)(C)O)n(-c5ccccc5)c4=O)cc3F)ccnc2c1 | 11.5 µM (active) |  |
| CCOC(CN1C(=O)[C@](CC(=O)Nc2ccc(C)cc2)(NC(=O)Nc2ccc(C)cc2)c2ccccc21)OCC | 10.5 µM (active) |  |
| O=C(O)c1cc(-c2ccccc2)nc2ccccc12 | inactive |  |
| Nc1ncnc2c1nc(Cl)n2[C@@H]1O[C@H](CO)[C@@H](O)[C@@H]1O | 18.6 µM (active) |  |
| Cc1ccccc1C(C(=O)NC1CCCCC1)N(C(=O)Cn1ccnc1C)c1cccc(F)c1 (stereo not given) |  | 9.21% (inactive) |
| Oc1ccc(C2=Cc3ccc(O)cc3OC2)cc1 | 1.18 µM (active) |  |
| c1cc(-c2sc(-c3ccncc3)c(-c3ccncc3)c2-c2ccncc2)ccn1 |  | -5.94% (inactive) |
| CN1CCN(CCOc2cc(OC3CCOCC3)c3c(Nc4c(Cl)ccc5c4OCO5)ncnc3c2)CC1 | 3.25 µM (active) and 2.63 µM (active) |  |
| C=C1C(=O)OC(CCCCCCCC)C1C(=O)O (stereo not given) |  | 3.17% (inactive) |
| O=c1cc(CN2CCOCC2)occ1OCCCCCSc1ccnc2cc(C(F)(F)F)ccc12 | 18.6 µM (active) and 9.16 µM (active) |  |
| CC(C)(C)COc1ccc(-n2cc(C(=O)O)cn2)cc1C#N |  | -62.9% (inactive) |
| O=C(N[C@@H](c1ccccc1)[C@@H]1CCCCN1)c1cccc(C(F)(F)F)c1Cl | 18.6 µM (active) |  |
| COc1cc(N2CCC(N3CCN(C)CC3)CC2)ccc1Nc1ncc(Cl)c(Nc2ccccc2S(=O)(=O)C(C)C)n1 | 1.29 µM (active) and 3.72 µM (active) |  |
| NC(=O)c1cccc2[nH]c(-c3ccc([C@H]4CCCN4)cc3F)nc12 | 14.8 µM (active) |  |
| O=C1c2ccccc2-[n+]2ccc3c([nH]c4ccccc43)c21 | 1.32 µM (active) |  |
| CC[C@]1(O)C[C@@H]2CN(CCc3c([nH]c4ccccc34)[C@@](C(=O)OC)(c3cc4c(cc3OC)N(C)[C@H]3[C@@](O)(C(=O)OC)[C@H](OC(C)=O)[C@]5(CC)C=CCN6CC[C@]43[C@@H]65)C2)C1 | 33.5 nM (active) and 84.1 nM (active) and 57.8 nM (active) |  |
| NC1CCC(Nc2nc(Nc3ccc(C(=O)N4CCCCC4)cc3)c3ncn(-c4cccc(F)c4)c3n2)CC1 (stereo not given) | 1.84 µM (active) |  |
| CC(=O)N(C)C1(c2ccccc2)CCN(CCC[C@]2(c3ccc(Cl)c(Cl)c3)CCCN(C(=O)c3ccccc3)C2)CC1 | 7.28 µM (active) |  |
| CC1(C)CCC(CN2CCN(c3ccc(C(=O)NS(=O)(=O)c4ccc(NCC5CCOCC5)c([N+](=O)[O-])c4)c(Oc4cnc5[nH]ccc5c4)c3)CC2)=C(c2ccc(Cl)cc2)C1 | 11.2 µM (active) and inactive |  |
| COc1ccc2cc(-c3nc(-c4ccc(S(C)=O)cc4)[nH]c3-c3ccncc3)ccc2c1 (stereo not given) | 23.5 µM (active) and 20.5 µM (active) |  |

Test: Primary qHTS for inhibitors of nuclear receptor binding SET domain protein 2 (NSD2) in an RCH-ACV wild type WT cells (2C) (AID 1645877)
Conditions: RCH-ACV (leukaemia line) NSD2 WT (2C) viability, CellTiter-Glo, 72 h; series mostly up to 44.9 µM; activity change, negative = cell killing: at the top concentration

| SMILES | Potency | activity change, negative = cell killing |
| --- | --- | --- |
| CCNc1cc(NC2CCC(O)CC2)nc(Nc2ccc3c(ccn3Cc3ccccc3)c2)n1 (stereo not given) | 3.32 µM (active) |  |
| CO[C@H]1C(=O)[C@]2(C)[C@@H](OC)C[C@H]3OC[C@@]3(OC(C)=O)[C@H]2[C@H](OC(=O)c2ccccc2)[C@]2(O)C[C@H](OC(=O)[C@H](O)[C@@H](NC(=O)OC(C)(C)C)c3ccccc3)C(C)=C1C2(C)C | 0.0026 µM (active) |  |
| O=c1cc(N2CCOCC2)oc2c(-c3cccc4c3sc3ccccc34)cccc12 | 2.63 µM (active) |  |
| COc1cccc2c1CCCC2CCCN1CCN(C2CCCCC2)CC1 (stereo not given) | 20.9 µM (active) |  |
| NC(=O)c1cnc(-c2ccc(C3(N)CCC3)cc2)c(-c2ccccc2)c1 | 11.8 µM (active) and 916 nM (active) |  |
| COc1cc2nc(-c3ccc(N4CCN(C)CC4)cc3)nc(NCCN3CCOCC3)c2cc1OC | 2.09 µM (active) |  |
| C[C@@H](O)[C@H]1C(=O)N2C(C(=O)O)=C(S[C@@H]3CN[C@H](C(=O)N(C)C)C3)[C@H](C)[C@H]12 | inactive |  |
| CC1(C)Cc2c(sc(NC(=S)NC(=O)c3ccccc3)c2C(=O)O)CO1 |  | -17.7% (inactive) |
| O=C(NCc1ccccc1)c1csc(Nc2ccncn2)n1 | 9.34 µM (active) and 16.3 µM (active) |  |
| COc1ccc2c(Oc3ccc(NC(=O)c4c(C)n(CC(C)(C)O)n(-c5ccccc5)c4=O)cc3F)ccnc2c1 | 14.5 µM (active) |  |
| CCOC(CN1C(=O)[C@](CC(=O)Nc2ccc(C)cc2)(NC(=O)Nc2ccc(C)cc2)c2ccccc21)OCC | 6.61 µM (active) |  |
| O=C(O)c1cc(-c2ccccc2)nc2ccccc12 | inactive |  |
| Nc1ncnc2c1nc(Cl)n2[C@@H]1O[C@H](CO)[C@@H](O)[C@@H]1O | 20.9 µM (active) |  |
| Cc1ccccc1C(C(=O)NC1CCCCC1)N(C(=O)Cn1ccnc1C)c1cccc(F)c1 (stereo not given) |  | 0.105% (inactive) |
| Oc1ccc(C2=Cc3ccc(O)cc3OC2)cc1 | 1.32 µM (active) |  |
| O=c1cc(-c2ccccc2)oc2cc(O)c(O)c(O)c12 | 23.5 µM (active) |  |

| SMILES | Potency | activity change, negative = cell killing |
| --- | --- | --- |
| c1cc(-c2sc(-c3ccncc3)c(-c3ccncc3)c2-c2ccncc2)ccn1 |  | -10.5% (inactive) |
| CN1CCN(CCOc2cc(OC3CCOCC3)c3c(Nc4c(Cl)ccc5c4OCO5)ncnc3c2)CC1 | 5.15 µM (active) and 2.95 µM (active) |  |
| C=C1C(=O)OC(CCCCCCCC)C1C(=O)O (stereo not given) |  | -6.36% (inactive) |
| O=c1cc(CN2CCOCC2)occ1OCCCCCSc1ccnc2cc(C(F)(F)F)ccc12 | 16.6 µM (active) and 18.3 µM (active) |  |
| CC(C)(C)COc1ccc(-n2cc(C(=O)O)cn2)cc1C#N |  | -58.7% (inactive) |
| O=C(NOCC(O)CO)c1cc(Br)c(F)c(F)c1Nc1ccc(I)cc1F (stereo not given) | 20.9 µM (active) |  |
| O=C(N[C@@H](c1ccccc1)[C@@H]1CCCCN1)c1cccc(C(F)(F)F)c1Cl | 16.6 µM (active) |  |
| COc1cc(N2CCC(N3CCN(C)CC3)CC2)ccc1Nc1ncc(Cl)c(Nc2ccccc2S(=O)(=O)C(C)C)n1 | 649 nM (active) and 1.48 µM (active) |  |
| NC(=O)c1cccc2[nH]c(-c3ccc([C@H]4CCCN4)cc3F)nc12 | 10.5 µM (active) |  |
| O=C1c2ccccc2-[n+]2ccc3c([nH]c4ccccc43)c21 | 1.32 µM (active) |  |
| CC[C@]1(O)C[C@@H]2CN(CCc3c([nH]c4ccccc34)[C@@](C(=O)OC)(c3cc4c(cc3OC)N(C)[C@H]3[C@@](O)(C(=O)OC)[C@H](OC(C)=O)[C@]5(CC)C=CCN6CC[C@]43[C@@H]65)C2)C1 | 26.6 nM (active) and 53.1 nM (active) and 36.5 nM (active) |  |
| NC1CCC(Nc2nc(Nc3ccc(C(=O)N4CCCCC4)cc3)c3ncn(-c4cccc(F)c4)c3n2)CC1 (stereo not given) | 2.06 µM (active) |  |
| CC(=O)N(C)C1(c2ccccc2)CCN(CCC[C@]2(c3ccc(Cl)c(Cl)c3)CCCN(C(=O)c3ccccc3)C2)CC1 | 5.78 µM (active) |  |
| CC(C)(C(=O)NCC(F)(F)C(F)(F)F)C(=O)N[C@@H]1C(=O)Nc2ccccc2-c2ccccc21 |  | -15.8% (inactive) |
| CC1(C)CCC(CN2CCN(c3ccc(C(=O)NS(=O)(=O)c4ccc(NCC5CCOCC5)c([N+](=O)[O-])c4)c(Oc4cnc5[nH]ccc5c4)c3)CC2)=C(c2ccc(Cl)cc2)C1 | 12.6 µM (active) and inactive |  |
| COc1ccc2cc(-c3nc(-c4ccc(S(C)=O)cc4)[nH]c3-c3ccncc3)ccc2c1 (stereo not given) | 26.3 µM (active) and 20.5 µM (active) |  |
